Measured values: ChEMBL document CHEMBL3433997, “St. Jude Leishmania screening dataset” (2016)

Biological target: Glucose transporter (Leishmania mexicana) (UniProt O61059)
Assay: ST_JUDE_LEISH: Cytotoxicity at 2uM final concentration against transgenic Leishmania Mexicana promastigotes LmGT2 that are glucose transport deficient and complemented with the L. Mexicana glucose transporter 2. Activity is measured by DNA content using SYBR green in vitro
Assay type: functional

Compared with `COc1cccc2c(Nc3ccccc3C)nc(Nc3ccccc3C)nc12`, `COc1ccccc1-n1c(-c2ccc3ccccc3c2)csc1=NC(=O)c1ccccc1` is lower in inhibition: 4.14% for the first, -4.04% for the second.

Compared with `COc1ccc(CNCc2ccccc2)cc1-c1ccc(S(=O)(=O)NCCN2CCCC2)s1`, `CN1CCN(CCNc2c3ccccc3nc3ccc4ccccc4c23)CC1` is higher in inhibition: 4.5% for the first, 12.5% for the second.

First: C=CCc1cc(C2CCN(CCCCNC(=O)c3ccc(-c4ccc(C#N)cc4)cc3)CC2)c(OCC(N)=O)c2c1CCCC2
Second: CN(C)CCOc1ccc(N2CCN(CCCCNC(=O)c3ccc(/C=C/c4cc(Cl)cc(Cl)c4)cc3)CC2)cc1
The inhibition of the first is higher: 3.22% for the first, -0.38% for the second.

Going from `CC(C)Oc1ccc2c(c1)OC(c1ccccc1)(C(F)(F)F)NC2=O` (stereo not given) to `CC(C)[C@H](NC(=O)c1ccc(O)c(-c2cccc(C(F)(F)F)c2)c1)C(=O)NC1CCCc2ccccc21` (stereo not given in full), the inhibition falls from 7.18% to 0.81%.

First: Cc1ccc(NCc2cccc(F)c2)cc1S(=O)(=O)N[C@@H]1CCN(C#N)C1
Second: Cc1cc(N[C@@H](CC(C)C)C(=O)NCc2cccc(F)c2)nc(NCCc2ccccc2)n1
The inhibition of the first is lower: 1.18% for the first, 2.16% for the second.

Going from `Cc1nc2nc(N)nc(N)c2c(C)c1Cc1ccc(Cl)cc1` to `Cc1nc2nc(N)nc(N)c2c(C)c1Cc1ccc([N+](=O)[O-])cc1`, the inhibition falls from 28.7% to -0.24%.

Compared with `Cc1n[nH]c2ccc(-c3cc(OC[C@@H](N)Cc4ccccc4)cnc3-c3ccc(OCc4cccc(F)c4)cc3)cc12`, `Cc1cccc2nc(-c3ccc(-c4cccc(CNCc5cnn(-c6ccccc6)n5)c4)s3)[nH]c12` is higher in inhibition: -0.73% for the first, 1.93% for the second.

Compared with `CN=C(N)c1ccc(NC(=O)C=Cc2ccc(C(=O)Nc3ccc(C(N)=NC)cc3)cc2)cc1`, `COc1ccc(-c2cccc(NC(=O)c3ccc(C#N)cc3)c2)cc1CN1CCN(C)CC1` is higher in inhibition: 4.6% for the first, 11.3% for the second.

Compared with `CCOC(=O)NCCSC(C)(C)[C@H](NC(=O)[C@H](Cc1cc2ccccc2s1)[C@H](CC)N(O)C=O)C(=O)Nc1nccs1`, `C[C@H](NC(=O)[C@H](Cc1ccccc1)NC(=O)OC(C)(C)C)C(=O)N[C@@H](CC1CCCCC1)C(O)CN` (stereo not given in full) is lower in inhibition: -0.04% for the first, -1.53% for the second.

First: CCCCNc1nccc2ccc(-c3ccncc3)cc12
Second: Cc1cccc2nc(-c3cccc(-c4ccc(CNCCNC(=O)c5ccnn5C)cc4)c3)[nH]c12
The inhibition of the first is higher: 4.26% for the first, -2.92% for the second.

First: N#Cc1ccc2c(c1)CCN(CCC1CCC(NC(=O)/C=C/c3ccc4[nH]ccc4c3)CC1)CC2 (stereo not given)
Second: Cc1cccc(NC(=O)NC2CCN(CCCCCNC(=O)/C=C/c3ccc(Cl)c(Cl)c3)CC2)c1
The inhibition of the first is lower: 0.13% for the first, 3.5% for the second.

First: CCN(CC)CCN(Cc1ccc(-c2ccc(C(F)(F)F)cc2)cc1)C(=O)Cn1c(SCc2ccc(F)cc2)nc(=O)c2ccccc21
Second: COc1ccc(CC2(c3ccc(F)cc3)N=C(N)N(CCCc3ccc(F)c(F)c3)C2=O)cc1 (stereo not given)
The inhibition of the first is lower: 1.8% for the first, 3.88% for the second.

Compared with `O=C(/C=C/c1ccc(Cl)cc1)NCCCCCN1CCCN(C(=O)Nc2ccc(F)c(Cl)c2)CC1`, `O=C(Nc1ccc(Cl)cc1)N[C@H]1CCN(CCCCCNC(=O)C2CC2c2ccc(Cl)c(Cl)c2)C1` (stereo not given in full) is higher in inhibition: 4.64% for the first, 8.02% for the second.

Going from `CCC(C)NS(=O)(=O)c1ccc2nc(Nc3ccc(C)cc3)n([C@H](C)C(C)(C)C)c2c1` (stereo not given in full) to `COc1cc(C)nc2ccc(NC(=O)Nc3ccc4nc(C)cc(OC)c4c3)cc12`, the inhibition rises from -0.82% to 8.59%.

First: COc1c(I)cc(Cc2cnc(N)nc2N)cc1I
Second: Cc1nc(N)nc(N)c1Oc1cccc(Cl)c1
The inhibition of the first is higher: 2.6% for the first, 0.35% for the second.

Going from `CC(C)NCc1ccc(-c2ccc(-c3nc4cc(C(F)(F)F)ccc4[nH]3)s2)cc1` to `CC(O)C1CCCCN1C(=O)c1ccc(-c2ccc(-c3nc4cc(F)ccc4[nH]3)cc2)cc1` (stereo not given), the inhibition falls from 15.3% to 3.6%.

Compared with `O=C(Nc1cccc(-c2nn3ccccc3c2-c2ccnc(Nc3ccccc3)n2)c1)c1cc(F)ccc1F`, `Fc1ccc(CNc2ccc3ncc(-c4cccnc4)n3n2)cc1` is higher in inhibition: -2.21% for the first, 0.67% for the second.

First: CC(C)CNCc1ccc(-c2cccc(CN(CCCN3CCN(C)CC3)C(=O)/C=C/c3ccccc3)c2)cc1
Second: O=C(NCC1CCN(C/C=C/c2ccccc2)CC1)Nc1ccc(Oc2ccccc2)cc1
The inhibition of the first is higher: 5.27% for the first, 2.71% for the second.

Going from `COc1ccc(C2CC(=O)C3=C(C2)NC(C)=C(C(=O)OC(C)C)C3c2ccc(O)cc2)cc1OC` (stereo not given) to `CC1c2cccc(O)c2CCN1CCc1ccc(Cl)c(Cl)c1` (stereo not given), the inhibition rises from 5.45% to 5.5%.

Compared with `O=S(=O)(c1cccc(Br)c1)N1CCCCC(c2ccc(C(F)(F)F)cc2)=N1`, `COc1ccc2cc(C(c3nnnn3CC3CCCO3)N3CCc4ccccc43)c(=O)[nH]c2c1` (stereo not given) is higher in inhibition: 2.2% for the first, 2.23% for the second.
